Test results taken from PubChem BioAssay (NCATS).
Results filed as inconclusive are left out. Calls of active or inactive are those of the source. Unless noted, calls follow the shape of the dose curve; as a rule, active = well fitted inhibition curve with a large enough effect; inconclusive = small, poorly fitted or top-dose-only effect; inactive = flat fitted curve, though single readings scatter. Numbered stars: 1 amine (or outer) side, 2 acyl side, 3 side chain; on linkers, the order of the positions; unused ones are H or OH. Bridge positions count the residues as written; N and C are the ends. Square brackets hold non-standard residues; d marks the D form. Peptide text beside a SMILES is read from it. * marks the point of attachment. ξ: configuration not given here. ΔAla(Z-3-ureido) = NC(=O)N/C=C(\N)C(=O)O; X2 = NC1=NC(O)CC(C(N[*:1])C(=O)[*:2])N1; ξβ3hOrn = NCCCC(N)CC(=O)*; Dap = NC[CH](N)C(=O)O

Legend:
[1] = S16 Schwann cell PMP22 intronic element beta-lactamase assay (AID 624044; calls by dose curve; also: nearly all actives have a fitted effect of over 15% in size); details: S16 rat Schwann cells, PMP22 element beta-lactamase FRET, 24 h; series mostly up to 38.3 µM
Procedure, shortened: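 Rat S16 Schwann cells with beta-Lac driven by a PMP22 intronic element, compound-treated 24 h at 37 °C. LiveBLAzer FRET B/G read: 460 nm normalized to potassium clavulanate vs DMSO; 535 nm FRET as viability; concentration-effect curves classified.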

3D7 = test: qHTS profiling for inhibitors of Plasmodium falciparum proliferation (AID 504749); also: nearly all actives have a fitted effect of over 60% in size; details: P. falciparum in erythrocytes, SYBR Green DNA, 72 h; series mostly up to 28.7 µM
Procedure, shortened: (§1)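 P. falciparum-infected erythrocytes (0.3% parasitemia, 2.5% hematocrit final) were exposed to compounds for 72 h at 37 C in 5% CO2, then lysed with SYBR Green buffer overnight at room temperature; parasite DNA fluorescence was normalized to artemisinin and DMSO controls.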

CP215 = test: as above; details: P. falciparum in erythrocytes, SYBR Green DNA, 72 h; series mostly up to 28.7 µM
Procedure, shortened: as §1

CP256 = test: as above; details: P. falciparum in erythrocytes, SYBR Green DNA, 72 h; series mostly up to 28.7 µM
Procedure, shortened: as §1

CP260 = test: as above; details: P. falciparum in erythrocytes, SYBR Green DNA, 72 h; series mostly up to 28.7 µM
Procedure, shortened: as §1

DIV14 = test: as above; details: P. falciparum in erythrocytes, SYBR Green DNA, 72 h; series mostly up to 28.7 µM
Procedure, shortened: as §1

GB4 = test: as above; details: P. falciparum in erythrocytes, SYBR Green DNA, 72 h; series mostly up to 28.7 µM
Procedure, shortened: as §1

ICS = test: as above; details: P. falciparum in erythrocytes, SYBR Green DNA, 72 h; series mostly up to 28.7 µM
Procedure, shortened: as §1

DIV17 = test: as above; details: P. falciparum in erythrocytes, SYBR Green DNA, 72 h; series mostly up to 28.7 µM
Procedure, shortened: as §1

W2 = test: as above; details: P. falciparum in erythrocytes, SYBR Green DNA, 72 h; series mostly up to 28.7 µM
Procedure, shortened: as §1

Measured: Potency

O=C1/C(=C\c2cccs2)CCC/C1=C/c1cccs1
not listed: DIV17 | W2
inactive: all other assays above

O=C(O)c1ccccc1-c1c2cc(Br)c(=O)c(Br)c-2oc2c(Br)c(O)c(Br)cc12
not listed: W2
inactive: all other assays above

NCCCC(N)CC(=O)NC1CNC(=O)C(C2CC(O)N=C(N)N2)NC(=O)/C(=C/NC(N)=O)NC(=O)C(CO)NC(=O)C(CO)NC1=O (stereo not drawn) (ξβ3hOrn-[Dap]SS[ΔAla(Z-3-ureido)][X2]; lactam 1-C; configuration not given here)
inactive: [1] | 3D7 | CP256 | CP260 | GB4 | W2

CCC(Oc1ccccc1)C(=O)NC1C(=O)N2C1SC(C)(C)C2C(=O)O (stereo not drawn)
not listed: DIV14
inactive: all other assays above

CCC1NC(=O)C(NC(=O)c2ncccc2O)C(C)OC(=O)C(c2ccccc2)NC(=O)C2CC(=O)CCN2C(=O)C(Cc2ccccc2)N(C)C(=O)C2CCCN2C1=O (stereo not drawn)
inactive: [1] | 3D7 | CP215 | CP256 | CP260

CC1(C)C(/C=C/C=C/C=C/C=C2\N(CCCCS(=O)(=O)O)c3ccc4ccccc4c3C2(C)C)=[N+](CCCCS(=O)(=O)[O-])c2ccc3ccccc3c21
not listed: 3D7 | CP260 | W2
inactive: all other assays above

COc1ccc(-c2nc3ccc(C4=C(C)CC(=O)NN4)cc3[nH]2)cc1
inactive: [1] | CP260

CCOC(=O)C(CS)NCCN[C@@H](CS)C(=O)OCC (stereo partly drawn)
inactive: all assays above

CCC(C)C1NC(=O)C(Cc2ccc(O)cc2)NC(=O)C(N)CSSCC(C(=O)N2CCCC2C(=O)NC(CC(C)C)C(=O)NCC(N)=O)NC(=O)C(CC(N)=O)NC(=O)C(CCC(N)=O)NC1=O (stereo not drawn)
not listed: [1]
inactive: all other assays above

CC(C)C[C@H](NC(=O)[C@@H](Cc1c[nH]c2ccccc12)NC(=O)[C@@H](Cc1ccc(O)cc1)NC(=O)[C@@H](CO)NC(=O)[C@@H](Cc1c[nH]c2ccccc12)NC(=O)C(Cc1cnc[nH]1)NC(=O)C1CCC(=O)N1)C(=O)N[C@@H](CCCN=C(N)N)C(=O)N1CCC[C@@H]1C(=O)NCC(N)=O (stereo partly drawn)
inactive: all assays above

CC(=O)OCC1=C(C(=O)O)N2C(=O)C(NC(=O)Cc3ccccc3)C2SC1 (stereo not drawn)
inactive: all assays above

Cn1cc(O)nc1NC(=O)Nc1cccc(Cl)c1
not listed: CP256 | GB4
inactive: all other assays above
